# From PubChem BioAssay (Tox21)
# Where “and” joins values, the source holds several entries; their conditions need not be identical. Identical values can stand only once. Inconclusive results are not listed. A call without a number means that no potency is given here. Calls of active or inactive are those of the source. Unless noted, the call rests on the fitted dose curve; in most records, active means well fitted curve in the direction sought with a large enough effect in the repeat runs; inconclusive means weak or mixed curves; inactive means no such curve, though single readings can be large; an effect the other way counts as inactive or inconclusive.
# Legend:
# [1] = qHTS assay to identify small molecule antagonists of the retinoid acid receptor (RAR) signaling pathway - cell viability counter screen (AID 1159551); further: nearly all actives have a fitted effect of over 35% in size; further: potency means the concentration at half of the fitted maximal effect
# In short: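 In this counter screen, the RARE-luciferase line C3RL4 was exposed for 6 h at 37 C and 5% CO2 to compounds with retinol at 1 uM final. Cellular ATP, read by luminescence, served as the viability measure.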
# [2] = qHTS assay to identify small molecule antagonists of the retinoic acid receptor (RAR) signaling pathway (AID 1159552; further: nearly all actives have a fitted effect of over 50% in size; further: potency means the concentration at half of the fitted maximal effect)
# In short: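 Readout: luciferase luminescence, 30 min post-reagent at RT. Setup: C3RL4 RARE reporter cells, compounds plus retinol 1 uM final, 6 hr incubation at 37 C and 5% CO2.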
# [3] = qHTS assay to identify small molecule agonists of the RXR signaling pathway - cell viability counter screen (AID 1159529); further: nearly all actives have a fitted effect of over 50% in size; further: potency means the concentration at half of the fitted maximal effect
# In short: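 Same-well viability check after the LiveBLAzer FRET read: CellTiter-Glo added, luminescence measured after 30 min at room temperature. Reporter HEK 293T cells had been treated with compounds for 16 hr following a 5 hr preincubation.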
# [4] = qHTS assay to identify small molecule agonists of the retinoic acid receptor (RAR) signaling pathway (AID 1159553); further: potency means the concentration at half of the fitted maximal effect
# In short: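 In this cell-based screen, 1,000 C3RL4 cells per well were cultured overnight, dosed with test chemicals in DMSO for 6 hr, and assessed for RARE luciferase luminescence.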
# [5] = qHTS assay to identify small molecule antagonists of the estrogen related receptor (ERR) signaling pathway (AID 1224819; further: potency means the concentration at half of the fitted maximal effect; nearly all actives have a fitted effect of over 50% in size)
# In short: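 Seed ERR cells 2,000/well; rest 6 h at 37 C/5% CO2; pin compounds in DMSO; incubate 18 h at 37 C; add One-Glo; wait 30 min at room temperature; measure luminescence.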
# [6] = qHTS assay to identify small molecule agonists of the estrogen related receptor (ERR) signaling pathway (AID 1224820)
# In short: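 Following a 6 h settling period, 2,000 ERR cells per well receive DMSO-dissolved compounds by pin tool and incubate 18 h at 37 C; agonist activity is scored from One-Glo luminescence read 30 min post-addition.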
# [7] = tested on: estrogen-related receptor alpha (ERRalpha) with PGC-1alpha coactivator, human; assay: qHTS assay to identify small molecule antagonists of the estrogen related receptor signaling pathway with the pleiotropic PPARgamma coactivator (PGC) (AID 1224821; calls by dose curve; further: potency means the concentration at half of the fitted maximal effect; nearly all actives have a fitted effect of over 50% in size)
# In short: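 Screening used NTP's PGC/ERR cells, dosed via pin tool with compound in DMSO alongside positive and negative controls. After 18 h at 37 C, One-Glo reagent sat 30 min at room temperature before luminescence detection.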
# [8] = qHTS assay to identify small molecule antagonists of the estrogen related receptor signaling pathway with the pleiotropic PPARgamma coactivator (PGC) cell viability counter screen (AID 1224822;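 further: potency means the concentration at half of the fitted maximal effect; viability read after 17.5 h compound exposure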)
# In short: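 17.5 h compound treatment of PGC/ERR cells at 37 C; readout CellTiter-Fluor fluorescence; run alongside the PGC/ERR antagonist screen to flag cytotoxic compounds.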
# [9] = qHTS assay to identify small molecule agonists of the estrogen related receptor signaling pathway with the pleiotropic PPARgamma coactivator (PGC) (AID 1224823)
# In short: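 In this quantitative high-throughput screen, an 18 h, 37 C treatment of PGC/ERR cells with compounds in DMSO preceded a One-Glo luminescence read taken after 30 min at room temperature.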
smiles,measurement,setting,value
[Cl-].[Cl-].[Cl-].[Yb+3],Potency,[1],inactive
Cc1ccccc1OP(=O)(Oc1ccccc1C)Oc1ccccc1C,Potency,[1],inactive
Cc1ccc2cc3c(ccc4ccccc43)c3c2c1CC3,Potency,[1],inactive
same,Potency,[2],inactive
NC1CCC(CC2CCC(N)CC2)CC1 (stereo unspecified),Potency,[1],inactive
C=CCOC(=O)c1ccccc1N,Potency,[1],inactive
same,Potency,[2],inactive
N#CC(C#N)=NNc1cccc(Cl)c1,Potency,[1],inactive
same,Potency,[2],2.73 µM (active)
CN1CCc2cc(Cl)c(O)cc2[C@H]2c3ccccc3CC[C@@H]21,Potency,[1],inactive
CC(Cc1ccccc1)N(C)Cc1ccco1 (stereo unspecified),Potency,[1],inactive
same,Potency,[2],inactive
O=[N+]([O-])[O-].[Tl+],Potency,[1],inactive
CC(C)N(C(=O)CCl)c1ccccc1,Potency,[3],24.5 µM (active)
same,Potency,[2],27.3 µM (active) and 30.6 µM (active)
CCCCN(CCCC)C(=S)[S-].CCCCN(CCCC)C(=S)[S-].[Ni+2],Potency,[1],inactive
same,Potency,[2],inactive
COC(=O)N(OC)c1ccccc1COc1ccn(-c2ccc(Cl)cc2)n1,Potency,[3],inactive
same,Potency,[4],inactive
CO/N=C(\C(=O)OC)c1ccccc1CO/N=C(\C)c1cccc(C(F)(F)F)c1,Potency,[3],inactive
same,Potency,[4],inactive
c1ccc(N=NNc2ccccc2)cc1,Potency,[3],inactive
same,Potency,[2],inactive
same,Potency,[4],3.17 µM (active) and 7.7 µM (active)
Fc1ccc(C(OCCN2CCN(CCCc3ccccc3)CC2)c2ccc(F)cc2)cc1,Potency,[3],16.9 µM (active)
same,Potency,[5],9.08 µM (active)
same,Potency,[6],inactive
same,Potency,[7],12.8 µM (active)
same,Potency,[8],22.8 µM (active)
same,Potency,[9],inactive
O=S(=O)(NS(=O)(=O)C(F)(F)F)C(F)(F)F,Potency,[1],inactive
[O-][Cl+3]([O-])([O-])O,Potency,[1],inactive
COP(=O)(OC)Oc1ccc([N+](=O)[O-])cc1,Potency,[1],inactive
same,Potency,[2],inactive
CC(O)C(=O)[O][Hg][c]1ccccc1 (stereo unspecified),Potency,[1],13.7 µM (active)
CCC(C)Nc1c([N+](=O)[O-])cc(C(C)(C)C)cc1[N+](=O)[O-] (stereo unspecified),Potency,[1],inactive
same,Potency,[2],inactive
CC(C)(C)c1ccc(OP(=O)(Oc2ccccc2)Oc2ccccc2)cc1,Potency,[1],inactive
CCN1CCC2(CC1)COc1cc3c(cc12)N(C(=O)c1ccc(-c2ccc(-c4nnc(C)o4)cc2C)cc1)CC3,Potency,[3],3.59 µM (active)
same,Potency,[2],56.4 µM (active)
ClC1=C(Cl)[C@]2(Cl)[C@@H]3[C@H]4C[C@H]([C@@H]5O[C@H]45)[C@@H]3[C@@]1(Cl)C2(Cl)Cl,Potency,[1],inactive
same,Potency,[2],inactive
Cc1nn(-c2cc(NS(C)(=O)=O)c(Cl)cc2Cl)c(=O)n1C(F)F,Potency,[1],inactive
C1=CCC=C1,Potency,[1],inactive
O.O.O.O=C([O-])[C@H]([O-])[C@@H]([O-])C(=O)[O-].O=C([O-])[C@H]([O-])[C@@H]([O-])C(=O)[O-].[K+].[K+].[Sb+3].[Sb+3],Potency,[1],inactive
ClSC(Cl)(Cl)Cl,Potency,[1],inactive
same,Potency,[2],inactive
COP(=S)(OC)Oc1ccc([N+](=O)[O-])c(C)c1,Potency,[1],inactive
O=C(NC(=O)c1c(F)cccc1F)Nc1ccc(Oc2ccc(C(F)(F)F)cc2Cl)cc1F,Potency,[1],inactive
CCCCCCC[CH2][Sn]([Cl])([Cl])[CH2]CCCCCCC,Potency,[1],inactive
same,Potency,[2],inactive
C#CCC1=C(C)C(OC(=O)C2C(C=C(C)C)C2(C)C)CC1=O (stereo unspecified),Potency,[1],inactive
[F][Sn]([c]1ccccc1)([c]1ccccc1)[c]1ccccc1,Potency,[1],17.2 µM (active)
same,Potency,[2],0.243 µM (active)
CCOP(=S)(OCC)Oc1cc(C)nc(N(CC)CC)n1,Potency,[1],inactive
CNC(C)(C)Cc1ccccc1,Potency,[1],inactive
CCC(OC(C)=O)C(CC(C)NC)(c1ccccc1)c1ccccc1 (stereo unspecified),Potency,[1],inactive
same,Potency,[2],30.9 µM (active)
NC(=O)C(Cl)Cl,Potency,[1],inactive
same,Potency,[2],inactive
C#CC1(O)CCCCC1,Potency,[1],inactive
same,Potency,[2],inactive
same,Potency,[4],inactive
c1ccc2nc(N3CCNCC3)ccc2c1,Potency,[1],inactive
same,Potency,[2],inactive
same,Potency,[4],inactive
COP(=O)(OC)O/C(=C\Cl)c1cc(Cl)c(Cl)cc1Cl,Potency,[1],inactive
same,Potency,[4],inactive
CC1(C)[C@H](/C=C2\CCSC2=O)[C@@H]1C(=O)OCc1coc(Cc2ccccc2)c1,Potency,[1],inactive
same,Potency,[2],inactive
same,Potency,[4],inactive
FC(F)C(F)(F)OCC(Cn1cncn1)c1ccc(Cl)cc1Cl (stereo unspecified),Potency,[1],inactive
same,Potency,[2],24.2 µM (active)
same,Potency,[4],inactive
CC1=C2C[C@H]3[C@@H](CC=C4C[C@@H](O)CC[C@@]43C)[C@@H]2CC[C@]12O[C@@H]1C[C@H](C)CN[C@H]1[C@H]2C,Potency,[1],inactive
same,Potency,[2],inactive
O=C(N[C@@H]1N=C(c2ccccc2F)c2cccc3c2N(CC3)C1=O)c1cc2ccccc2[nH]1,Potency,[1],inactive
same,Potency,[2],inactive
same,Potency,[4],inactive
O=[N+]([O-])c1cc(C(F)(F)F)c(Cl)c([N+](=O)[O-])c1Nc1ncc(C(F)(F)F)cc1Cl,Potency,[1],54.5 µM (active)
same,Potency,[2],30.6 µM (active)
